PAFAH1B2 inh – blocks human PAF acetylhydrolase 1b catalytic subunit 2; P68402; recombinant PAFAH1B2, FP-rhodamine activity probe, fluorescence polarization; inhibition, % at 3.39 µM; 1.2% of 340,000 active; AID 492953;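 active = inhibition above the mean of all tested compounds plus 3 SD, cut at about 24% in these data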;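 also: 0% = enzyme with DMSO and 100% = wells lacking PAFAH1B2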
Target sequence (P68402 whole entry, looked up): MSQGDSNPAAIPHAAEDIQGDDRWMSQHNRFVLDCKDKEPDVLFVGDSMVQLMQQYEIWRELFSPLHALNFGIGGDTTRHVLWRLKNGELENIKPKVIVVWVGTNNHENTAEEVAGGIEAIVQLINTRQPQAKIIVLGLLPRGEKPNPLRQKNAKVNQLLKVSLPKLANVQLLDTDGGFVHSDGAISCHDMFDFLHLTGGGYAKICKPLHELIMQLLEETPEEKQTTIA
PP5 inh – PP5 (human) phosphatase inhibition; 0.18% of 320,000 active; P53041; purified PP5c, OMFP substrate fluorescence; inhibition, % at 6.7 µM;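 active = inhibition above the campaign's mean inhibition across all tested compounds plus 3 SD, cut at about 9.5% in these data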;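 also: 0% = DMSO only and 100% = 100 µM cantharidin control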
PAFAH2 inh – inhibitors of human PAFAH2; recombinant PAFAH2, FP-rhodamine activity probe, fluorescence polarization; Q99487; inhibition, % at 3.39 µM; 0.99% of 340,000 active;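 active = inhibition above the mean over all tested compounds plus 3 SD, cut at about 30% in these data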;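 also: inhibitors block probe labeling of enzyme so polarization drops; 0% = enzyme with DMSO and 100% = wells lacking PAFAH2 protein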
CTSL1 counter – blocks F. hepatica cathepsin L1 in PFM18AAP counter-screen | recombinant F. hepatica cathepsin L1, Z-Leu-Arg-MCA fluorescence | inhibition, % at 5.96 µM | 0.49% of 300,000 active;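 active = inhibition above the mean of all tested compounds plus 3 SD, set per screening campaign, cut at about 17% in these data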;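 also: 0% = plate median of test compound wells and 100% = 1 µM Z-Phe-Ala-diazomethylketone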
PAFAH1B3 FP inh – PAFAH1B3 (human) inhibition. Q15102. recombinant PAFAH1B3, FP-rhodamine probe, fluorescence polarization. inhibition, % at 3.39 µM. 0.28% of 340,000 active. AID 492972;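 active = inhibition above the screen-wide average of all tested compounds plus 3 SD, cut at about 25% in these data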;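 also: 0% = enzyme with DMSO only and 100% = wells lacking PAFAH1B3 protein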
Target sequence (Q15102 whole entry, looked up): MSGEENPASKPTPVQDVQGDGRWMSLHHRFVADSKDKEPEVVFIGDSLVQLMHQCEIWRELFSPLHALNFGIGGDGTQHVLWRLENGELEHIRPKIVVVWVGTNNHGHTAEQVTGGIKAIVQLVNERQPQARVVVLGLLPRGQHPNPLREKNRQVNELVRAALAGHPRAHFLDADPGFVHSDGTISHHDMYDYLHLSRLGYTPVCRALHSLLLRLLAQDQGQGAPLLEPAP
pPAFAH inh – inhibitors of human plasma PAF acetylhydrolase (pPAFAH); Q13093; recombinant pPAFAH, FP-rhodamine probe fluorescence polarization; inhibition, % at 3.39 µM; 1.5% of 330,000 active; AID 463082;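 active = inhibition above the mean inhibition across the screen plus 3 SD, cut at about 25% in these data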;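 also: inhibitors block binding of the rhodamine activity-based probe so polarization drops; 0% = enzyme with DMSO and 100% = wells lacking pPAFAH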
Active calls of the source: *; . = no result given. The list is not random: actives were taken first. Their share in the collection is about 3%.

SMILES | PAFAH1B2 inh | PP5 inh | PAFAH2 inh | CTSL1 counter | PAFAH1B3 FP inh | pPAFAH inh
Cc1ccc(S(=O)(=O)N2CCOCC2)cc1C(=O)NCC1CCCO1 (configuration not stated) | 0.3 | 3.4 | -0.8 | 28.1* | -2.6 | 1.8
Nc1ccc(C(=O)N/N=C\c2ccc(OC(=O)c3ccccc3Cl)cc2)cc1 | -0.5 | -2.3 | -8.3 | -2.5 | 7.6 | 12.4
Cc1ccc2scc(CN3CCCC3)c2c1 | 3.2 | 0.9 | 5.9 | -3.2 | 7.0 | 2.4
CSCCC(NS(=O)(=O)c1c(Cl)cccc1Cl)C(=O)O (configuration not stated) | -1.9 | -6.0 | 2.2 | 1.8 | 3.3 | -3.0
CCOc1ccc(Nc2nc(N(C)c3ccccc3)nc(N)c2[N+](=O)[O-])cc1 | 3.7 | -1.0 | -3.6 | 5.7 | -3.1 | 2.6
Cc1nn(CCc2nn[nH]n2)c2nc(-c3ccc(C4CCCCC4)cc3)cc(C(F)(F)F)c12 | 0.0 | 5.2 | 16.6 | 11.3 | -6.5 | 27.1*
CCN(CC)C(=O)CSc1nnc([C@@H](N)C(C)C)o1 | 4.0 | 3.1 | 9.6 | 32.7* | 7.8 | -5.1
O=C(OCc1nc2ccccc2s1)c1ccc(Br)s1 | 1.0 | 1.7 | 16.6 | 0.4 | 2.8 | 10.9
CCCC[C@H](CN[C@@H](CNC)[C@H](C)CC)NCCC12CCC(CC1)C2 | -1.0 | -0.7 | -1.2 | 1.6 | 2.5 | -1.0
O=S(=O)(Nc1cc(S(=O)(=O)N2CCOCC2)ccc1NCC1CCCO1)c1ccc(F)cc1 (configuration not stated) | 5.9 | 1.3 | 5.7 | . | 1.1 | -0.7
Nc1[nH]ncc1-c1ccc(F)cc1 | -0.7 | 2.8 | -1.8 | -2.7 | -7.6 | 29.8*
Cc1cc(Cl)ccc1OC(C)C(=O)Nc1cnn(CCCC(=O)O)c1 (configuration not stated) | 0.9 | 3.5 | 0.9 | -1.5 | 4.8 | 6.7
C=CCNC(=O)C1CC(=O)N(c2ccc(OCC(=O)Nc3ccc(Cl)cc3)cc2)C1 (configuration not stated) | 7.8 | -0.5 | -0.4 | 0.9 | 2.3 | 3.4
O=C(CNC(=O)c1ccccc1)OC(C(=O)Nc1cc(C(F)(F)F)ccc1Cl)c1ccccc1 (configuration not stated) | 15.4 | 4.8 | 6.6 | 28.3* | -3.0 | 9.4
COc1ccccc1-n1c(=O)c(C#N)c(-c2ccc([N+](=O)[O-])cc2)c2cc(C(=O)c3cc(F)ccc3O)cnc21 | 2.4 | 5.3 | -3.3 | 2.5 | -2.1 | 1.3
C[C@@H]1CN([C@H](C)CO)C(=O)c2cccc(NC(=O)Nc3ccc(F)cc3)c2O[C@H]1CN(C)C(=O)Nc1ccc(C(F)(F)F)cc1 | 49.6* | . | 0.5 | . | 5.8 | -9.1
Cc1ccc(NC(=O)c2sc(C)nc2C)c(C)c1 | 1.0 | 0.4 | 4.0 | 17.8* | 4.5 | -3.6
Cc1ccc(OCCOC(=O)C2CCN(S(=O)(=O)c3ccc(C)c(C)c3)CC2)cc1 | 7.4 | 2.9 | 8.9 | -0.7 | 9.9 | 4.7
O=C(O)COc1ccccc1/C=N/NC(=O)CN1CCN(S(=O)(=O)c2ccc(Br)cc2)CC1 | 27.2* | 0.5 | 2.0 | -0.9 | 2.7 | 4.2
Cc1cc(SCC(=O)N/N=C/c2ccc(O)c(O)c2)c(C)cc1Br | 3.1 | 0.7 | -7.8 | -0.1 | 22.5 | 25.8*
O=C(NC1CCCCC1)c1sc(=S)n2c1[nH]c(=O)c1ccccc12 | 42.0* | 0.7 | 56.3* | 8.9 | 32.4* | 31.5*
O=S(=O)(c1ccc(Cl)cc1)N1CCCCCC1 | 0.8 | 2.4 | 3.4 | -2.4 | -3.2 | 4.6
O=C(NC1CC1)c1cc2cc3ccccc3nc2s1 | 5.6 | 2.5 | 10.3 | 0.6 | -2.0 | 3.2
CCOC(=O)C1CCN(C(=O)COC(=O)CSc2ccc([N+](=O)[O-])cc2)CC1 | 9.3 | 0.8 | 0.1 | -4.1 | 4.9 | 31.5*
CC1CCN(S(=O)(=O)c2ccc(N/N=C(/C#N)C(N)=O)cc2)CC1 | 39.6* | -1.4 | 8.4 | 5.5 | 2.7 | 3.1
SMILES | PAFAH1B2 inh | PP5 inh | PAFAH2 inh | CTSL1 counter | PAFAH1B3 FP inh | pPAFAH inh
C1CN(c2nc(N3CCOCC3)nc(N3CCOCC3)n2)CCO1 | . | -5.6 | . | 5.8 | . | -3.8
COc1cccc(-n2cnnc2SC(C)C(=O)NC2CCCC2)c1 (configuration not stated) | 2.8 | 2.1 | 0.8 | . | 6.4 | -3.0
CCC(C)(C)NC(=O)CN(Cc1ccco1)C(=O)CCC(=O)Nc1nccs1 | 10.2 | 3.3 | 0.1 | -2.4 | 4.3 | 0.5
Nn1c(COc2ccccc2F)nnc1SCC(=O)NC1CCCCC1 | 0.5 | -0.6 | -4.6 | -3.9 | 5.3 | -0.6
CC(=O)c1ccc(NC(=O)COC(=O)Cc2ccsc2)cc1 | 3.4 | . | 16.9 | . | 8.5 | 10.5
[2H]C([2H])(CCOS(N)(=O)=O)c1ccccc1 | 3.4 | 2.5 | 8.3 | -2.7 | 5.7 | 1.6
O=C(NCc1ccc(F)cc1)C(=O)NCC1OCCCN1S(=O)(=O)c1cccs1 (configuration not stated) | 29.8* | -0.5 | -13.7 | -1.6 | 2.2 | 7.5
CCCCCCCCn1c(=O)c(C(=O)OCC)c(O)c2ccccc21 | 24.3* | 1.3 | 2.0 | 6.3 | 9.1 | 4.7
CCN(CC)CCNC(=O)C1(O)c2cc(Br)ccc2NC(=O)N1c1ccccc1 (configuration not stated) | 2.1 | 1.0 | -2.0 | -5.7 | -0.3 | 0.5
Cn1nccc1C(=O)Nc1cccc(S(=O)(=O)N2CCOCC2)c1 | 5.1 | 0.1 | 2.2 | -1.5 | 4.5 | 3.7
Cc1c(NS(=O)(=O)c2cccs2)cccc1-c1nc2cccnc2s1 | 1.0 | -1.9 | -6.7 | 1.1 | 2.2 | 14.9
CCOc1ncccc1C(=O)OCC(=O)Nc1ccc(C(C)C)cc1 | -2.1 | 3.0 | 51.4* | -2.8 | 5.8 | 29.8*
C=C1CC(COc2ccc3c(C)c(Cl)c(=O)oc3c2)(c2ccccc2)OC1=O (configuration not stated) | -4.6 | . | -2.1 | . | -8.3 | .
CC(=O)OCc1c(C(F)(F)F)nn(C)c1SCc1ccc(Cl)cc1 | 29.5* | 2.4 | 1.7 | 1.2 | 3.5 | 1.7
CC1CCCC(C)N1C(=O)CSc1nc(N)c(-c2ccccc2)c(=O)[nH]1 (configuration not stated) | 24.9* | 2.8 | 0.2 | -0.6 | 4.7 | 1.9
CC(C)(C)C(=O)COC(=O)c1ccc2c(c1)C(=O)N(Cc1ccco1)C2=O | -0.4 | 3.6 | -1.9 | 1.2 | 17.2 | 1.2
COc1ccc(S(=O)(=O)Nc2ccccc2-c2nc3ccccc3[nH]c2=O)cc1 | 8.8 | 0.9 | 4.7 | -1.4 | 2.3 | 4.1
Cc1cccc(NS(=O)(=O)c2cccc(C(=O)NCCCN3CCCC3=O)c2)c1 | 6.0 | 3.3 | -2.4 | -1.2 | 0.5 | 27.8*
CCOC(=O)C1=C(CSc2nc(C)cc(C)c2C#N)OC(N)=C(C#N)C1c1cccs1 (configuration not stated) | . | 1.6 | . | 22.4* | . | 3.2
Cc1nc(SCc2nc3ccc(C(=O)c4ccccc4)cc3[nH]2)c2oc3ccccc3c2n1 | -11.4 | . | -18.5 | . | -28.1 | -9.6
